In PubChem BioAssay AID588689 (Southern Research Specialized Biocontainment Screening …, 2011) one finds inhibition data, which are given here for 90 compounds.

Among all 340,000 compounds or so, about 1,000 (0.29%) were called active. Rule as the data show it: inconclusive = inhibition above about 29% without an active follow-up result; inactive = below that. Only a sample is shown. Measured potencies and affinities stand elsewhere.

The test concerns the target Genome polyprotein (Dengue virus type 2 (strain 16681-PDK53)) (UniProt P29991). Kind of test: flavivirus cap methylation enzyme inhibition – biochemical, confirmation dose response, primary screen (AID 588689). Particulars: Dengue-2 NS5 methyltransferase capping enzyme assay, at 25 µM, stronger effect = higher value.
The mark [1] stands for this setting: measured here: pilot screen replicate inhibition.

`Cc1ccccc1C(=O)Nc1c2c(nn1C(C)(C)C)CS(=O)(=O)C2`: the inhibition (commonly the relative decrease from the control value, in per cent) is -5.2% (inactive). `C=C1C(=O)O[C@H]2C[C@H]1[C@@H](OC(C)=O)C/C(C)=C/CC/C(C)=C\CC[C@]2(C)O`: the inhibition was -22.5% (inactive). For the same compound, under setting [1], the inhibition is -2.46%.

With `CC(=O)C12CCCCC1CC1C3CC(C)C4(O)CC(=O)CCC4(C)C3CCC12C` (stereo not given), the inhibition is -1.3% (inactive). On the same count and under the same terms, then `O=C(c1ccccc1NS(=O)(=O)c1ccccc1[N+](=O)[O-])N1CCOCC1`, with -3.61% (inactive); and `O=C(c1ccccc1NS(=O)(=O)c1ccccc1[N+](=O)[O-])N1CCCC1`, with 5.25% (inactive). In the case of `O=C1NN(c2ccccc2)C(=O)/C1=C/c1ccc(Sc2cccc3ccccc23)o1`, the inhibition was -6.2% (inactive). Still for that read-out and setting: then `O=C1NN(c2ccccc2)C(=O)/C1=C/c1ccc(Sc2ccc(Cl)cc2)o1`, with 29.5% (inactive); and `O=C1NN(c2ccccc2)C(=O)/C1=C\c1ccc(-c2cc([N+](=O)[O-])ccc2O)o1`, with -10.2% (inactive); and `O=Cc1ccc(-c2cccc(C(=O)O)c2)o1`, with 0.72% (inactive). On the same count and under the same terms, then `CCc1cc(=O)oc2c3c(cc(OCC(=O)NCCCC(=O)O)c12)OC(C)(C)CC3`, with -5.29% (inactive). Still for that read-out and setting: with `Cc1cc(C)n2nc(SCC(=O)N3CCCCC3C)nc2n1` (stereo not given) the figure was 3.69% (inactive); with `CCC1(C2=CCCCC2)C(=O)NC(=O)N=C1N` (stereo not given), 1.17% (inactive). As to `C[C@H](NC(=O)c1nc[nH]c1C(=O)NCCCCCN)C(=O)OCc1ccccc1`, the inhibition was 1.59% (inactive).

On to `O=C(COC(=O)c1ccc(-c2cnc3ccccc3n2)cc1)c1ccccc1`, for which the inhibition was 5.84% (inactive).

For `Nc1cccc2nsnc12`, the inhibition was 12.4% (inactive). Still for that read-out and setting: with `COc1ccc(-n2nc3cc(N)c(Br)cc3n2)cc1` the figure was 2.38% (inactive). Still for that read-out and setting: then `CCOC(=O)C1C(C(=O)Nc2cccc(C(F)(F)F)c2)C1C(=O)NC(C)C` (stereo not given), with -1.46% (inactive); and `O=C(Nc1c[nH]c(=O)[nH]c1=O)c1cccc([N+](=O)[O-])c1`, with -9.65% (inactive); and `COC(=O)c1sc(-c2ccccc2)cc1NC(=O)c1ccccc1`, with -1.45% (inactive).

Take `COC(=O)c1sc(-c2ccc(C(C)(C)C)cc2)cc1NC(=O)CSCC(=O)O`: the inhibition was 3.13% (inactive). Still for that read-out and setting: with `COC(=O)c1sc(-c2ccc(Cl)cc2)cc1NC(=O)c1ccccc1C(=O)O` the figure was 15.7% (inactive). On the same count and under the same terms, then `COC(=O)c1sc(-c2ccc(Cl)cc2)cc1NC(=O)/C=C/C(=O)O`, with 16.1% (inactive); and `OCC(CO)(CO)n1cnnn1`, with -8.59% (inactive). Regarding `Cc1ccnc(N/C=C(/NC(=O)c2ccccc2)C(=O)N/N=C\c2ccc(Cl)cc2)n1`, the inhibition was -3.09% (inactive). On the same count and under the same terms, then `O=C(COC(=O)c1ccc2c(c1)S(=O)(=O)N=C1CCCCCN12)NCc1cccs1`, with -3.45% (inactive).

Consider `CCOC(=O)C1CCCN(S(=O)(=O)c2cc(OCC(N)=O)c(C)cc2Cl)C1` (stereo not given), for which the inhibition was -5.68% (inactive).

For `CC(C)c1ccc(S(=O)(=O)c2nnn3c2nc(N2CCCCC2)c2ccccc23)cc1`, the inhibition was 1.47% (inactive).

Consider `CC(C)c1ccc(S(=O)(=O)c2nnn3c2nc(NCC2CCCO2)c2ccccc23)cc1` (stereo not given), for which the inhibition is 0% (inactive). On the same count and under the same terms, with `O=C(/C=C/c1ccco1)Nc1ccc2c(c1)OCCO2` the figure was -4.48% (inactive); with `CCOC(=O)c1c(-c2ccc(C)cc2)csc1NC(=O)C1CC=CCC1C(=O)O` (stereo not given), 14.8% (inactive). The same measure, in the same setting: then `COC(=O)c1c(-c2ccc(C)cc2)csc1NC(=O)C1CC=CCC1C(=O)O` (stereo not given), with 0% (inactive). On the same count and under the same terms, with `COC(=O)c1c(-c2ccccc2)csc1NC(=O)C1CC=CCC1C(=O)O` (stereo not given) the figure was -4.1% (inactive). On to `CCOC(=O)c1c(-c2ccc(F)cc2)csc1NC(=O)C1CC=CCC1C(=O)O` (stereo not given), for which the inhibition was 9.56% (inactive). Still for that read-out and setting: with `O=C(NC(=S)Nc1ccccc1Br)C1CC1` the figure was 7.22% (inactive); with `Cc1nc2cc(N3CCCCC3)c(NC(=O)c3cccnc3)cc2c(=O)n1Cc1ccccc1`, -0.81% (inactive); with `Nn1c(SCC(=O)Nc2ccc(F)c(F)c2)nnc1C1CCCCC1`, -4.85% (inactive).

`COC(=O)CSc1nnc(-c2ccc(S(=O)(=O)N3CCCC3)cc2)o1`: the inhibition was -3.25% (inactive). Same read-out and setting: with `Nc1nc2c(nc(SCc3ccccc3Br)n2[C@@H]2O[C@H](CO)[C@@H](O)[C@H]2O)c(=O)[nH]1` the figure was -5.87% (inactive); with `CCOc1ccc(NC(=S)N(CCc2c(C)[nH]c3ccc(C)cc23)Cc2ccncc2)cc1`, -0.7% (inactive); with `O=C(CSc1nnc(-c2ccc(Cl)cc2)n1-c1ccccc1)N/N=C/c1ccccc1C(=O)O`, -3.12% (inactive). As to `COc1ccc([C@H]2N[C@]3(CCCN(Cc4ccc(Cl)cc4)C3=O)[C@H]3C(=O)N(Cc4ccccc4)C(=O)[C@@H]23)cc1`, the inhibition is -3.98% (inactive).

As to `CCOC(=O)c1c(NCc2ccc3c(c2)OCO3)c2ccccc2[nH]c1=O`, the inhibition was -4.02% (inactive). Still for that read-out and setting: with `O=S(=O)(Nc1nccs1)c1cc(Cl)ccc1Cl` the figure was -13.7% (inactive); with `O=S(=O)(Nc1nc(-c2ccccc2)cs1)c1cc(Cl)ccc1Cl`, 28.3% (inactive); with `S=C(Nc1ccc(Nc2ccccc2)cc1)Nc1ccccn1`, -0.82% (inactive). The same measure, in the same setting: with `COc1ccc(-c2cc(=O)c3ccccc3n2C)cc1` the figure was -9.65% (inactive); with `COc1ccc(N2C(=O)C(Cl)=C(Nc3ccccc3OC)C2=O)cc1`, 1.45% (inactive); with `CCOc1ccc(N2C(=O)C(Cl)=C(Nc3ccccc3O)C2=O)cc1`, 31% (inactive).

Take `Cc1cccc(/C=N/n2c(C)cc(C)c(C#N)c2=O)c1`: the inhibition is -3.26% (inactive). The same measure, in the same setting: then `O=C1C(=Cc2cccn2-c2ccccc2)C(=O)c2ccccc21`, with 5.2% (inactive). The same measure, in the same setting: with `O=Cc1cccn1-c1ccc(O)cc1` the figure was -5.89% (inactive).

Consider `O=C(O)c1cccc(-n2cccc2C=C2C(=O)c3ccccc3C2=O)c1`, for which the inhibition was 12.5% (inactive). The same measure, in the same setting: then `O=C1NC(=S)N/C1=C/c1cccn1-c1ccc([N+](=O)[O-])cc1`, with 0% (inactive); and `CCC(OC(=O)CNS(=O)(=O)c1ccccc1)C(=O)c1ccccc1` (stereo not given), with 5.35% (inactive).

For `COc1ccc2c(c1OC)C(=O)N1C(C(=O)O)Cc3c([nH]c4ccccc34)C21` (stereo not given), the inhibition is -3.23% (inactive).

Turning to `CCOc1cc(NC(=S)NCCCN2CCOCC2)c(OCC)cc1NC(=O)c1cccc(C)c1`, the inhibition is 3.64% (inactive).

For `O=S(=O)(CCSc1ccc(C(F)(F)F)cn1)c1ccccc1`, the inhibition is -9.27% (inactive). On the same count and under the same terms, then `O=C(NCc1ccco1)c1ccc(CS(=O)Cc2cccc(Cl)c2)o1` (stereo not given), with 2.71% (inactive); and `NNc1nc(-c2ccccc2)c2cc(Cl)ccc2n1`, with 4.62% (inactive); and `COCCN(CC(=O)Nc1cccc(C)c1C)C(=O)C1(c2ccc(Cl)cc2)CCC1`, with -0.37% (inactive). The same measure, in the same setting: then `O=C1CCCC2=C1C(c1ccc(Br)cc1)c1c([nH]c(=S)[nH]c1=O)N2` (stereo not given), with 15.2% (inactive). Regarding `Cc1ccc(C2C3=C(CCCC3=O)Nc3[nH]c(=S)[nH]c(=O)c32)cc1` (stereo not given), the inhibition is -5.01% (inactive). Besides, the inhibition under setting [1] was -6.68%. As for `O=c1cc(CCc2ccccc2)oc2cccc(O)c12`, the inhibition is -3.62% (inactive). The same measure, in the same setting: with `CC(C)(C)C(=O)CN1C(=O)NC2(CCc3ccccc32)C1=O` (stereo not given) the figure was -0.65% (inactive); with `COc1cccc(-c2nc(CS(=O)(=O)CC(=O)N3CCc4ccccc4C3)c(C)o2)c1`, 6.54% (inactive). On the same count and under the same terms, then `CNc1ccccc1C(=O)OC`, with 2.17% (inactive); and `CC1(C)CC(=O)C(N=Nc2ccc(OC(F)F)cc2)=C(O)C1`, with 10.8% (inactive); and `CC1(C)CC(=O)C(C(C2=C(O)CC(C)(C)CC2=O)c2ccco2)C(=O)C1` (stereo not given), with -52.5% (inactive). As to `CC1(C)CC(=O)C(C(c2ccco2)C2C(=O)CC(C)(C)CC2=O)C(=O)C1`, the inhibition is 37.4% (inactive). For the same compound, the inhibition under setting [1] amounted to 17.1%. Consider `CC1(C)CC(=O)C(Br)=C(O)C1`, for which the inhibition was -10.3% (inactive). On the same count and under the same terms, then `CC1(C)CC(=O)C(C(C#Cc2ccccc2)C2=C(O)CC(C)(C)CC2=O)=C(O)C1`, with -2.82% (inactive). Same read-out and setting: then `CC1(C)CC(=O)C(C(c2ccncc2)C2C(=O)CC(C)(C)CC2=O)C(=O)C1`, with 5.41% (inactive). Take `CC1(C)CC(=O)C(C(C2=C(O)CC(C)(C)CC2=O)c2cccc(O)c2)C(=O)C1` (stereo not given): the inhibition was 0.68% (inactive). Under setting [1], the inhibition was -19.3%. In the case of `COc1cccc(C(C2=C(O)CC(C)(C)CC2=O)C2C(=O)CC(C)(C)CC2=O)c1` (stereo not given), the inhibition was -1.95% (inactive). As for `O=C(O)c1cnc(-c2ccccc2)nc1Sc1ccc(Cl)cc1Cl`, the inhibition was 4.03% (inactive). As for `Cc1cccc(C2=NN(c3ccccc3)[C@@H](C(=O)N3CCOC3=O)[C@@H]2C)c1`, the inhibition is -1.32% (inactive). Moreover, the inhibition under setting [1] was found to be 4.88%.

Turning to `CCOC(=O)c1cc(=O)nc(N)s1`, the inhibition was -4.03% (inactive). Turning to `O=C(COc1ccc([N+](=O)[O-])cc1)NCC(c1cccs1)N1CCOCC1` (stereo not given), the inhibition is 4.32% (inactive). The same measure, in the same setting: then `CC(C)(C)OC(=O)N1CCC(CC2CC(c3ccccc3)=NO2)(C(=O)O)CC1` (stereo not given), with -3.93% (inactive); and `O=S(=O)(Nc1ccccc1N1CCCCC1)c1ccccc1`, with 1.3% (inactive); and `S=C(Nc1ccc(Br)cc1Cl)N1CCCC1`, with -2.6% (inactive). Consider `COc1ccc(C2=CC(=O)C[C@H](c3ccc(OC)c(OC)c3)C2)cn1`, for which the inhibition was -0.4% (inactive).

As for `O=C(O)CN1CCN(Cc2cccc(Cl)c2)C1=O`, the inhibition is -1.31% (inactive).

In the case of `CCCC(C1=C(O)CC(C)(C)CC1=O)C1C(=O)CC(C)(C)CC1=O` (stereo not given), the inhibition is -11.2% (inactive). Take `CC1(C)CC(=O)C(CC2=C(O)CC(C)(C)CC2=O)C(=O)C1`: the inhibition was -33.8% (inactive). Take `CC(C)c1cc(C(=O)NCc2cccnc2)no1`: the inhibition was 1.6% (inactive). In the case of `O=C(NNc1ccccc1[N+](=O)[O-])Nc1ccccc1`, the inhibition is -1.39% (inactive). The same measure, in the same setting: with `COc1cc(NC(=O)CSc2ncnc3sc4c(c23)CCCC4)c(C(=O)O)cc1OC` the figure was -3.33% (inactive). Still for that read-out and setting: with `CC1CCc2c(sc3ncnc(SCC(=O)Nc4ccc(C(=O)O)cc4)c23)C1` (stereo not given) the figure was -4.98% (inactive); with `COCCNC(=O)C(=O)c1c(-c2ccccc2)[nH]c2ccccc12`, 1.52% (inactive).
